Results reported in the supplement of paper PMC11417369.
Whole data set: some 25,000 sequences, median “ln(normalized median fluorescence intensity)” near 6.7, cut for the highest 2% near 10. Many of the other results were omitted from the sample, so the highest values are more common in it than they were.

Each sequence was assayed on PfHDP1 homeodomain (GST-tagged) (assay: gcPBM binding intensity (ln(normalized median fluorescence intensity)); higher = stronger DNA binding).
How it was run: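 Binding intensity is defined as the maximum Masliner-normalised natural-log median intensity across replicate spots for either probe orientation. It was measured on an Agilent 4 × 180k array of primer-extended double-stranded 36-bp intergenic genomic probes and negative controls, to which GST-tagged P. falciparum DNA-binding domains made in E. coli were applied for 1 h in 1× PBS with 1% milk, 0.2 mg/ml BSA, 0.5% salmon testes DNA and 0.03% Triton X-100. Detection was by Alexa488 anti-GST antibody and scanning at 488 nm.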

Sequence | gcPBM binding intensity (ln)
AATATATATATGTGTACACATCCAAAATAGGCATAC [CACACA_site5705] | 7.59
TTCATATAATTCATCTGTACATATTGATAGTATGCA [XGTACX_site6386] | 6.29
ACTATATATATAAGTGCATGTTCATTATACCTAAAG [TGCATGCA_site696] | 7.49
CACGCGCCCGGACACACACACACACCCATATATATA [CACACA_site5251] | 6.84
TTTCATTTGTCGTTATGTACTTATTAAATATTATTA [XGTACX_site7709] | 6.92
AAAAATATAATATAATGTACACAAAAAAAAAAATTC [XGTACX_site3657] | 6.63
AAAATTAGATTATGCACACACACTTAAAAATAATAA [CACACA_site1975] | 10.1
TTATAATTTAATAAATGTACATAAATAATATACATA [XGTACX_site7271] | 6.14
TATTTTGTATTCATTTGTCACATATAATAGATAGGA [TGCATGCA_negctrl_site9] | 6.82
AAAATTAACCGTAACACACACACATATAAATATGTA [CACACA_site7791] | 6.55
TATATAATATATTAATGTACTTAAAATATATTCTAT [XGTACX_site1235] | 6.16
TTAATGTTATATGTGTGTACATATAAGTTTAGTAAA [XGTACX_site4651] | 6.53
TTTTTGTTATTATGTGTGCACATATATATATATATA | 10.4
TGTATAAAAGTTTATACACACATTTGATATATTTCA [CACACA_site6606] | 6.58
TAGTATTATTATTATGCACACAAAAATATTTATACA [CACACA_site9219] | 10.4
ATAAATATTGCGTGCACACACATAATATTTATATAT [CACACA_site7136] | 10.3
ATGTGCACATGTAGAAGTACTTTTTCTTAAAATACT [XGTACX_site8341] | 10.9
GTTTACTAATATTGCACACGAATATGAAAAAGAGAA [CACACA_site2897] | 10.6
CAAAACATTTTATCTACACACATATATAAATAAATA [CACACA_site3220] | 6.36

Sequence | gcPBM binding intensity (ln)
AATTATGGGGAAAAGACACACATATATATATATATA [CACACA_site2589] | 9.35
TGCTTTTCTTTTTGCACACTTATGCATATATATATA [CACACA_site2583] | 10.8
TATAAAAAAAAAAAAAGTACTAACTTAAAACAATTT [XGTACX_site7969] | 5.92
ATAATAAAAAAAAATGCACACATATATATATATATA [CACACA_site8766] | 9.5
ATGAATCCTTAATATGAACACACAAATATATTACAC [CACACA_site7943] | 6.7
TAGATCATAACAATTGCACACATTTGCATTTATATT [CACACA_site1562] | 10.1
TATATATATATATATACATGCATATATATAATATAT [TGCATGCA_site763] | 9.32
TAATGTATTATATTTTGTTTTCTTCCACCAAAAAAA [XGTACX_negctrl_site64] | 6.41
ATATACATATATATGGGTACATATATTAATATATAT [XGTACX_site8358] | 6.74
TATACATATGTATGCACACATACATACCCATATAAT [CACACA_site5842] | 9.42
AATTTAATATAATGCACACATAAAAAAAAATTCAAA [CACACA_site2062] | 10.5
TTTTTATATAACCTTCTTAATTCTTTTTTTTTTTTT [XGTACX_negctrl_site591] | 6.16
ATTTTAAATGTTATGCGTACATATTAATCCTACTTA [XGTACX_site1344] | 6.69
TAGGTCATATTTTTTGCACACAAAAAAAAATATAAA [CACACA_site3380] | 9.79
TGGGAAAAAATATATGCACACCCCCCAAAAAAAAAA [CACACA_site8696] | 10.6
AAACAATATTCTCAAGTGCAAAAAGAAAAAAGAAAT | 9.37
GTATTTCTTTAATATACACACACCAAAACAAAAAAA [CACACA_site579] | 6.98
AAATAATATGTAATCAAATTCACCAAACGAAAAAAA [TGCATGCA_negctrl_site33] | 6.59
TTGTTCTAATATATTGCACACGTAAAAATATAGGTA [CACACA_site8195] | 10.1

Sequence | gcPBM binding intensity (ln)
ATAAACAAAAAAAAAAAATATATCAATATATATATA [CACACA_negctrl_site299] | 8.7
AAAAAATATACATATACACACATATGTATATATAAT [CACACA_site8676] | 6.34
TTTTGTTATAAATAATGTACATATTTATTTAAAATT [XGTACX_site6610] | 6.25
TTTAAAAATAAAAGTACACACATAAACATATTGCAC [CACACA_site6784] | 7.47
GTTTTTAGTATTTTTTGTACTTAATACATAGCCTTA [XGTACX_site7318] | 6.22
ACCCTCATATTATAGACACACACAAAAAAAATAAAA [CACACA_site7941] | 6.66
TACATATAAACAATAACACACACCTAGGTACATGGA [CACACA_site8178] | 6.49
ACATACAAGAATTAAACACACACAAAATATAAATTC [CACACA_site8985] | 6.8
TCCTTATATTGGCACACACACACAATAAAATGAAAA [CACACA_site4715] | 7.07
TTTATATTTTATAAATTATTCATAAATATATTTGTA [TGCATGCA_negctrl_site175] | 6.34
CCATTTGATAATAATGCACACCACATATATTTATAT [CACACA_site9002] | 10.1
AAAAAACTATTATGTGCATGCACAAGTCAGGTAAAT [TGCATGCA_site791] | 11.3
TTTTTTTTTTTTTTTGTGCACAATATAATTTTTAAT [GTGCAC_site9747] | 10.8
ATTTGTATTGTATATGCACACATAGAACACTTTTTT [CACACA_site9373] | 9.69
TCTTTATGTAAGGTCTTCCACAAAAAAATTAAAAAA [TGCATGCA_negctrl_site229] | 6.21
TCTTTTAACACATGTGATATTATTTAATAACAATAA [CACACA_negctrl_site339] | 6.51
ATATAAACACTGAATGCATGCACATATATATATATA [TGCATGCA_site940] | 9.37
CTATTTCAATTTAGTGCACACATTTTAATTTATAAG [CACACA_site2040] | 10.9
TATATATTTTCTTTTGCACACTGTTTTCCTTTTTTT [CACACA_site2739] | 10.2
